# From PubChem
# Dicer processing = human Dicer pre-microRNA cleavage inhibition; AID 1347074; Q9UPY3; cat-ELCCA pre-miR-21 Dicer processing, chemiluminescence; hits give high values; 47,000 tested, 6% active; z-score at 25 µM; in the data active means z-score above about 3, passing the limit was not always enough;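 further: plate controls were vehicle for no effect and no enzyme for full effect; higher signal means more uncleaved substrate so more Dicer inhibition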
# Active calls of the source: *. This excerpt belongs to a sample that is enriched for hits.
SMILES,Dicer processing
Cc1ccc(S(=O)(=O)C(CC(=O)c2ccco2)c2ccc(Cl)cc2)cc1 (centres undefined),2.3
Brc1cccc(C2Nc3cccc4cccc(c34)N2)c1,5.2*
N#CC1=C(N)Oc2ccc3ccccc3c2C1c1ccccc1Cl (centres undefined),-1.7
CCOC(=O)c1c[nH]c2c(Cl)cc(Br)cc2c1=O,-0.56
CCOC(=O)CCS(=O)(=O)c1ccc(Cl)cc1,0.21
FC(F)(F)c1ccc(C2=NCCO2)cc1,4.8*
Cc1nc(-c2cccnc2)nc(NCc2ccccc2)c1Cl,2.1
Cc1cc(Nc2ccccc2)c2ccccc2n1,1.5
Clc1ccc2nc3c(nc2c1)Nc1ccccc1S3,0.76
Cc1nnc2c(N3CCOCC3)nc3ccccc3n12,-0.14
Cc1ccc(S(=O)(=O)Nc2cc(C(C)C)c(O)c(Cl)c2C)cc1,3.2*
COC(=O)c1ccc([C@@H]2Nc3ccc(C(=O)O)cc3[C@@H]3C=CC[C@@H]32)cc1,1
COc1ccc(-c2nnc(SCc3cccc(Cl)c3)o2)c(OC)c1,-0.48
CCOC(=O)CSc1nnc2c(n1)[nH]c1ccccc12,-0.83
Cc1onc(-c2ccccc2)c1C(=O)NNC(=O)c1ccc(-n2c(C)ccc2C)cc1,3.1*
Cc1ccc(Nc2nnns2)c(C)c1,-0.17
Clc1ccc(SCc2ccc(-c3csnn3)cc2)cc1,0.01
COc1ccc(OCC(O)CNC(=O)Nc2ccc(OCc3ccccc3)cc2)cc1 (centres undefined),-0.86
O=c1[nH]c(SCc2ccc(Cl)cc2Cl)nc2ccccc12,3.7*
CC(=O)Nc1cc(C)ccc1OC(C)(C)C(=O)OC(C)(C)C,-1
COC(=O)c1cc2c(N)c(C(=O)c3ccc(C)cc3)sc2nc1C(OC)OC,-0.12
CN(C)S(=O)(=O)c1ccc2c(c1)oc(=O)c1cc(S(=O)(=O)N(C)C)ccc12,-0.56
Clc1ccc2c(c1)N=C(N1CCNCC1)c1ccccc1N2,4*
CCn1c2ccccc2c2cc(NC(=O)C(=O)NCC3CCCO3)ccc21 (centres undefined),1.8
Cc1csc2sc(-c3ccnc(SCC(=O)NC(C)C)n3)c(C)c12,-0.72
SMILES,Dicer processing
Cn1nccc1NC(=O)CC(C)(C)CC(=O)O,0.37
Cc1ccc(-c2nc3ccc(N)cc3[nH]2)cc1,3.1*
COC(=O)CSC1=C(C#N)C(=O)NC(c2ccco2)S1 (centres undefined),-1.3
COc1ccc(-c2nc3ccc(Cl)cc3c(=O)o2)cc1OC,2
CCCn1c2ccccc2c2nnc(SCC(=O)Nc3nnc(C)s3)nc21,-0.12
CSc1nc(-c2cnccn2)nc(-c2ccccc2Cl)c1C#N,-0.15
CCOC(=O)NC(=O)c1cn(Cc2ccccn2)c(=O)n(Cc2c(Cl)cccc2Cl)c1=O,-0.35
O=C1c2cccc3c(N4CCOCC4)ccc(c23)C(=O)N1CCO,-0.79
CCOC(=O)c1cnn(-c2ccc(NS(=O)(=O)c3ccc(C)cc3)cc2)c1C(F)(F)F,1.1
Cc1cc(C)c2oc(-c3ccc(C)c(N)c3)nc2c1,3.2*
COc1ccc2c(c1)c(=O)oc1c(C)c3occ(-c4ccc(F)cc4)c3cc12,-0.64
CCCCn1c(-c2ccc(N)cc2)nc2ccccc21,0.23
CC(C)CNC(=O)N1c2ccccc2Sc2ccccc21,0.58
CCOC(=O)c1c(NC(=O)CCC(=O)O)sc2c1CCCC2=O,3*
O=C(Cn1nnc(-c2cc(Cl)cc(Cl)c2)n1)c1ccc(Cl)cc1,1.8
CC(=O)NN(C)c1ccc(C(F)(F)F)cc1NS(=O)(=O)c1cc(C(F)(F)F)cc(C(F)(F)F)c1,-0.5
Nc1ccc(S(=O)(=O)c2ccc(N)cc2)cc1,1.5
COC(=O)C1CCN(C(=O)Cn2cnc3c2c(=O)n(C)c(=O)n3C)CC1,4.6*
Cc1cccc(-c2noc(-c3ccco3)n2)c1,-0.24
c1ccc(CN2CCN(C3CCCC3)CC2)cc1,-0.01
